Screening data deposited in PubChem BioAssay by National Center for Advancing Translational Sciences (NCATS).
Sampled rows, rich in hits. Any-hit rate of the full collection: about 3.1%.
VDR inh = Inhibitors of the vitamin D receptor (VDR): qHTS; Vitamin D3 receptor (Homo sapiens), P11473; Potency, µM, inactives show max response, negative = inhibition, hits mostly inhibitors; 400,000 tested, 0.93% active; VDR-SRC2-3 peptide fluorescence polarization, 2 h; further: on the % scale 0 is the no-effect control and ±100 the full control effect
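After 23 nl compound addition and a short centrifugation, plates sat for 2 hours at ambient temperature; polarization of fluorescence then indicated loss of VDR binding to peptide SRC2-3.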
PLK1 PBD inh = qHTS for Inhibitors of PLK1-PDB (polo-like kinase 1 - polo-box domain): Primary Screen | 360,000 tested, 2.8% active | Plk1 PBD binding of FITC phosphopeptide, fluorescence polarization | Potency, µM, inactives show max response, negative = inhibition, hits mostly inhibitors; further: series mostly up to about 57 µM; on the % scale 0 is the no-effect control and ±100 the full control effect; nearly all actives have a fitted effect of over 65% in size
Pin1 inhibitor = qHTS Assay to Find Inhibitors of Pin1. Peptidyl-prolyl cis-trans isomerase NIMA-interacting 1 (Homo sapiens), Q13526. Pin1 FP peptide displacement, HiFluor488, 10 min. Potency, µM (top dose mostly 115 µM), inactives show top-dose activity, negative = inhibition, most hits filed as inhibitors. 390,000 tested, 0.009% active. AID 504891, 2011; active means well fitted inhibition curve with a large enough effect in the polarisation, with a control signal flat, not every such curve was filed as active; inconclusive means small, poorly fitted or top-dose-only effect, or effect the other way, or a change in a side signal; inactive means no such curve, though single readings can be large or run the other way; the % refers to the polarisation; further: on the % scale 0 is the no-effect control and ±100 the full control effect
TDP1 inh = qHTS Assay for Inhibitors of Tyrosyl-DNA Phosphodiesterase (TDP1). Tyrosyl-DNA phosphodiesterase 1 (Homo sapiens), Q9NUW8. recombinant TDP1, AlphaScreen DNA substrate cleavage. Potency, µM (doses to about 130 µM), for the others: at the top dose activity change, negative = inhibition, most hits filed as inhibitors. 350,000 tested, 0.28% active. AID 485290, 2010; further: on the % scale 0 is the no-effect control and ±100 the full control effect; nearly all actives have a fitted effect of over 40% in size
Target sequence (Q9NUW8 whole entry, looked up): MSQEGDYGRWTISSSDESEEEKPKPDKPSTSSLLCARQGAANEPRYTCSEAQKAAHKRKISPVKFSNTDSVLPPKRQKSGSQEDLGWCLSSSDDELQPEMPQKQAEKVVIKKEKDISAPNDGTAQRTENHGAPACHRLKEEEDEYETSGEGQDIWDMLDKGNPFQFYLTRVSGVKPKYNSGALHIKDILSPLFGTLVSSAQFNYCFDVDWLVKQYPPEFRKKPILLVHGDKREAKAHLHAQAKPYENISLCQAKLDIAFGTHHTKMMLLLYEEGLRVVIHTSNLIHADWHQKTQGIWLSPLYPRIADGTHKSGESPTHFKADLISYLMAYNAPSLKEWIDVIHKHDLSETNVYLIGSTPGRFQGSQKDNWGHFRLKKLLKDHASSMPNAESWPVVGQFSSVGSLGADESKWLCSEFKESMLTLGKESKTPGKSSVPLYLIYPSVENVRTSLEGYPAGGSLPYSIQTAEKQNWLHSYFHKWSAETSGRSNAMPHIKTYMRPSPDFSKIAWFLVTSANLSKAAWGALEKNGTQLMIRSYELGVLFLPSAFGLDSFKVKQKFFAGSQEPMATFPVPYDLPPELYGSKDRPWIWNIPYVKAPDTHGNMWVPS
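Here, a 5' biotin and 3' phosphotyrosine-FITC DNA oligonucleotide reports Tdp1 activity: intact substrate bridges AlphaScreen beads, while cleavage leaves a 3' phosphate and drops signal. All incubations at room temperature.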
S-ASM inh = Inhibitors of Secretory Acid Sphingomyelinase (S-ASM): qHTS; Sphingomyelin phosphodiesterase (Homo sapiens), P17405; AID 504937, 2011; placental ASM, HMU-PC fluorogenic substrate, 60 min; Potency, µM (series often up to 57.5 µM), without a hit: top-dose activity change, negative = inhibition, usual class: inhibitors; 340,000 tested, 0.006% active
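Fluorogenic HMU-PC substrate (9 uM final) is turned over by placental ASM in 60 min at 37 C after a 10 min compound preincubation. Reaction ended by alkaline stop (pH 10), with fluorescence read at 386/447 nm.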
Tb PFK inh = qHTS Assay to Find Inhibitors of T. brucei phosphofructokinase; 330,000 tested, 0.17% active; AID 485367, 2010; Potency, µM (titrated, usually from 57.5 µM), for the others: at the top dose activity, negative = inhibition, usual class: inhibitors; T. brucei PFK, ADP-Glo luminescence; ATP-dependent 6-phosphofructokinase (Trypanosoma brucei brucei), O15648;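 further: 0% = uninhibited 1x PFK enzyme wells and -100% = no-enzyme wells; nearly all actives have a fitted effect of over 60% in size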
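Luminescent ADP detection (ADP-Glo, two-step: ATP depletion then ADP-to-ATP conversion for luciferase) reported PFK activity after 45 min room-temperature reaction of 1.25 nM enzyme with 0.5 mM F6P and 0.1 mM ATP at pH 8.0.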
The depositor's hits bear a star; ? = inconclusive; · = no result given; ! = not active in a repeat; [ ] = dose if it differs, or a comment. Unless noted, the call rests on the fitted dose curve; in most records, active means well fitted curve in the direction sought with a large enough effect; inconclusive means small, poorly fitted or top-dose-only effect, or another doubt; inactive means no such curve, though single readings can be large; an effect the other way counts as inactive or inconclusive. Potency means the concentration at half of the fitted maximal effect.

SMILES	VDR inh	PLK1 PBD inh	Pin1 inhibitor	TDP1 inh	S-ASM inh	Tb PFK inh
NC(N)=NCCC[C@@H](N)C(=O)NCC(=O)N[C@@H](CC(=O)O)C(=O)N[C@@H](Cc1c[nH]c2ccccc12)C(=O)O	4%	·	·	15%	·	·
COc1ccccc1NC(=O)CSc1nnc(C2CCCCC2)o1	-7%	2%	1%	5%	0%	-1%
COc1ccc(-n2cc(-c3ccc(OC)c(OC)c3)[nH]c2=S)cc1	-15%	24µM*	-2%	6%	-6%	?
O=[N+]([O-])c1cc(Cl)cc(/C=N\Nc2ccccn2)c1O	?	3.4µM*	1%	13%	-5%	-4%
Cc1cccc(OCc2nc(CC(=O)Nc3ccc(Cl)cc3)cs2)c1	9%	·	-1%	6%	·	·
CC(=O)N1CCN(C(c2ccccc2)c2ccccc2)CC1	-7%	-7%	0%	·	-1%	-8%
CC/C=C\C/C=C\C/C=C\C/C=C\C/C=C\CCCC(=O)O	40µM*!	·	·	7%	·	·
O=C1N(O)C2(C=CCCC2)/C(=N\O)C12CCCCC2 (stereo not drawn)	-13%	30µM*	2%	2%	6%	0%
Cc1cccc(/C=N/n2c(C3CCCCC3)n[nH]c2=S)c1	?	27µM*	-5%	·	-3%	-18%
Cc1c([S+](=O)([O-])N2CCN([S+](=O)([O-])c3c(F)cccc3F)CC2)sc2ccc(Cl)cc12	·	·	-1%	·	·	·
CC1CCCCC1NC(=O)/C(C#N)=C/c1ccc2c(c1)OCCO2 (stereo not drawn)	-19%	27µM*	4%	0%	1%	-5%
O=C(O)CCS(=O)(=O)c1nc(-c2cccs2)cc(C(F)(F)F)n1	?	?	9%	6%	14%	-9%
CC(C)c1ccc2oc(-c3ccc(Cl)c(NC(=O)c4cccs4)c3)nc2c1	14%	·	38%	-2%	·	·
Cc1ccc(S(=O)(=O)NCc2ccco2)cc1C(N)=O	?	27µM*	1%	0%	3%	-8%
Cn1nnnc1SCC1=C(C(=O)O)N2C(=O)C(NC(=O)C(O)c3ccccc3)C2SC1 (stereo not drawn)	50µM*	·	·	?	·	·
CCc1ccccc1Nc1cc(C(=O)NC(C)c2ccccc2)c2ccccc2n1 (stereo not drawn)	-18%	·	15%	-2%	·	·
O=C(COc1cccc(Br)c1)N/N=C1\CCSC1	?	21µM*	8%	6%	1%	-9%
C=CC[C@@H]1/C=C(\C)C[C@H](C)C[C@H](OC)[C@H]2O[C@@](O)(C(=O)C(=O)N3CCCC[C@H]3C(=O)O[C@H](/C(C)=C/[C@@H]3CC[C@@H](O)[C@H](OC)C3)[C@H](C)[C@@H](O)CC1=O)[C@H](C)C[C@@H]2OC	-17%	·	·	7%	·	·
COc1cc([N+](=O)[O-])cc(/C=N/NC(=O)Cn2nc(C)cc2C)c1O	-7%	-3%	18%	·	-2%	2%
Cc1cccc(C(=O)Nc2cccnc2Cl)c1	-9%	8.4µM*	2%	·	1%	-4%
COc1cccc(C2=NOC(C(=O)Nc3ccccc3SC)C2)c1 (stereo not drawn)	-17%	30µM*	-2%	2%	0%	0%
O=[N+]([O-])c1cccc(S(=O)(=O)N2CCN(c3nc(-c4ccccc4)nc4ccccc34)CC2)c1	1%	·	-1%	3%	·	·
CCCCN1C(=O)/C(=C(/C#N)C(=O)N2CCCC2)c2ccccc21	45µM*	-18%	5%	·	-3%	5%
CC[C@H](C)N	11%	·	·	6%	·	·
CCCn1c(SCC(=O)N2CCCC(C)C2)nnc1-c1cccnc1 (stereo not drawn)	-13%	30µM*	-2%	5%	0%	-7%
